A selection: hits, their analogues and other compounds. The true share with any hit is near 4.3%.
FAS TE block – inhibitors of human fatty acid synthase thioesterase domain. P49327. recombinant FAS-TE, OMFH fluorogenic substrate, fluorescence endpoint. inhibition, % at 15 µM. 0.67% of 360,000 active;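 active = compounds whose normalised, plate-corrected inhibition of enzyme fluorescence in the single-dose primary screen is 50% or more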
Target sequence (P49327 whole entry, looked up, the tested form may be a part): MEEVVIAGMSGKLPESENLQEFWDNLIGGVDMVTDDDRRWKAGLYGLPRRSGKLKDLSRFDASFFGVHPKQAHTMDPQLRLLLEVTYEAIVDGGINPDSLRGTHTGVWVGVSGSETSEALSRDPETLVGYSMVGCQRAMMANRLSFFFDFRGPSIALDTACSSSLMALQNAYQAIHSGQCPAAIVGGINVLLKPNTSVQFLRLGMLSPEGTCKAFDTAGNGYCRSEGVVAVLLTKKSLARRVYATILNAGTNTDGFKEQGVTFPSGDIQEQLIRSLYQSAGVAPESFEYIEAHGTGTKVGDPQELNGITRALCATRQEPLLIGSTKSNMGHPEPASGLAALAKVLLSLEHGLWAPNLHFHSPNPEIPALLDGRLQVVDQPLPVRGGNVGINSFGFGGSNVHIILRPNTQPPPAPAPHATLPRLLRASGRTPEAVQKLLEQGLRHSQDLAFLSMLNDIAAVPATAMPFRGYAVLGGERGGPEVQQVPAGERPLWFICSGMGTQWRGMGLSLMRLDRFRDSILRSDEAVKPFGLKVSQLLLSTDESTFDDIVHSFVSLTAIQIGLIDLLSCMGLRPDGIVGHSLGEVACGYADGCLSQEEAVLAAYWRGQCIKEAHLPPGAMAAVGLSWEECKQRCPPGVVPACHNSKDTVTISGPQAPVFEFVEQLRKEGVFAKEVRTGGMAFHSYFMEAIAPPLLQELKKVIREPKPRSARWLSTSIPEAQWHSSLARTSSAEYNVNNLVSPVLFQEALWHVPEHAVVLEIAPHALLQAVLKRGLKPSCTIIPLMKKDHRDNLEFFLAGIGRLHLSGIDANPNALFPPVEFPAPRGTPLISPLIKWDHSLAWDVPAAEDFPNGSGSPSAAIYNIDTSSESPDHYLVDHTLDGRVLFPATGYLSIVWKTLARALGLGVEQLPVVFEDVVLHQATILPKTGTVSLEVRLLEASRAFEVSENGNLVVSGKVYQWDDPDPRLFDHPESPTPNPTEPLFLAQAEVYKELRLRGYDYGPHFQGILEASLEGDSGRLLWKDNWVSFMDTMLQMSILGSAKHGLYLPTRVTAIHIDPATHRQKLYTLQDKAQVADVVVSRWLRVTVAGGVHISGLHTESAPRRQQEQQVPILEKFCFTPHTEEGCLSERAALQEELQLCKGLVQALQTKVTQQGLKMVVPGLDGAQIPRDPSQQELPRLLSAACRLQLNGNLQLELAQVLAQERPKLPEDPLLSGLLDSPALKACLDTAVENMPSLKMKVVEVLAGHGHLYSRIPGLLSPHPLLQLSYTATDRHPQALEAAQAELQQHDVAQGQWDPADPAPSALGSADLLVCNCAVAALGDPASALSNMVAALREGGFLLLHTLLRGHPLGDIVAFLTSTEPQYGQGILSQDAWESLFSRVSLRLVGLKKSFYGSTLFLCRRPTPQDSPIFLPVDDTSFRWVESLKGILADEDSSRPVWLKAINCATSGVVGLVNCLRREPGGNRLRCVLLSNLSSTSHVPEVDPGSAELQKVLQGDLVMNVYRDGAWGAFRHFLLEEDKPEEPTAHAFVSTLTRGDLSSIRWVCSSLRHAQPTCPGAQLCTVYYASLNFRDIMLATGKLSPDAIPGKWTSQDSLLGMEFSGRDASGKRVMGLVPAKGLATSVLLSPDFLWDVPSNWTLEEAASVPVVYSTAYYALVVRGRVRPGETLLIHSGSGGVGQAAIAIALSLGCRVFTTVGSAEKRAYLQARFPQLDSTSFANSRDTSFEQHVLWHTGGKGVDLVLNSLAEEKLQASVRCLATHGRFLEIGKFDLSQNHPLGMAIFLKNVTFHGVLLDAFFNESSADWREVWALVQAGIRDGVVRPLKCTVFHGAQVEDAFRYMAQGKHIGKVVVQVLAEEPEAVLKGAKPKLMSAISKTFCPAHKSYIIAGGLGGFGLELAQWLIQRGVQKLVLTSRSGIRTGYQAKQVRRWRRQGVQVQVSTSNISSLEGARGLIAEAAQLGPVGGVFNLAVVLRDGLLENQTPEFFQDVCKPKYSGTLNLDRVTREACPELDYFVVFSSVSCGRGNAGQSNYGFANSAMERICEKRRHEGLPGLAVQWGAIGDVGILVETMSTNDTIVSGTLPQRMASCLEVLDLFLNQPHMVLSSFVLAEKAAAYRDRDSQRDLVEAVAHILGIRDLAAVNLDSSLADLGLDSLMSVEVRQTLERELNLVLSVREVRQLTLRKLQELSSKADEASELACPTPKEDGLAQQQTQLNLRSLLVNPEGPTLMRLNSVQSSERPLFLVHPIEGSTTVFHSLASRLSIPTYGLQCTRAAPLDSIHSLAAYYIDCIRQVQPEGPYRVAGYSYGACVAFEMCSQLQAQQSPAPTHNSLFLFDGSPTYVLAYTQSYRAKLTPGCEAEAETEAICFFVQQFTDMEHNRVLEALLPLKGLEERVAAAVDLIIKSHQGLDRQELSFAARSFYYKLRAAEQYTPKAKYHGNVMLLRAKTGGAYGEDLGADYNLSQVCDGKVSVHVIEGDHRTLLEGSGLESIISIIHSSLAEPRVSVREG
GRIN3A LBD mod – modulates the human NR3A ligand-binding domain; 2.5% of 340,000 active; NR3A LBD differential scanning fluorimetry, Tm shift; 0% = protein alone, 100% = glycine-bound protein; AID 1259313; Tm shift relative to glycine control, % at 25 µM;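 active = melting temperature shift of at least 10% of the positive control shift, at one fixed dose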
rCAG binder – molecules binding r(CAG) RNA repeats; 1.3% of 370,000 active; inhibition, % at 3 µM; AID 651821; r(CAG) RNA repeat, TO-PRO-1 dye displacement fluorescence;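 active = inhibition above the plate cutoff, the mean of all test compounds on that plate plus 3 SD, cut at about 35% in these data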;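 note: higher means more dye released from RNA so lower well fluorescence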
NadD inh – NadD (S. aureus) enzyme inhibition; 0.78% of 360,000 active; inhibition, % at 20 µM; purified NadD enzyme, colorimetric absorbance read-out; in the data active = inhibition above about 26%
NadD conf – confirmation of Staphylococcus aureus NadD inhibitors; shares compounds with NadD inh; purified S. aureus NadD, colorimetric enzyme assay; inhibition, % at 20 µM; 13% of 2,000 active; AID 624309; in the data active = inhibition mostly above about 42%, no sharp cut-off; inactive = mostly below about 42%
Numbers stand for hits; 0 = inactive; - = no result given.

SMILES	FAS TE block	GRIN3A LBD mod	rCAG binder	NadD inh	NadD conf
CCOc1ccc(C2C(C#N)=C(N)N(c3sc4c(c3C#N)CCCC4)C3=C2C(=O)CCC3)cc1 (configuration not stated)	0	0	0	55	0
FC(F)(F)c1cccc(-c2nc(-c3ccncc3)no2)c1	0	0	0	0	-
CCOC(=O)c1c(NC(=O)Cn2nc(C(=O)O)c3ccccc3c2=O)sc2c1CCC(C)C2 (configuration not stated)	0	0	0	33	0
O=C(NCc1ccccc1)[C@@H]1CCCN1C(=O)[C@H]1CCCN1C(=O)c1cccc2ccccc12	-	-	0	-	-
C=CCNC(=O)CN(C(=O)c1ccncn1)c1cccc(Br)c1	-	-	0	-	-
COCCNc1nc(-c2cc(C)n(CCc3ccc(OC)cc3)c2C)cs1	0	0	0	36	0
COc1ccc(-c2csc(NC(=O)c3cc(-c4cccs4)nc4ccccc34)n2)c(OC)c1	0	0	0	34	0
Cc1ccc(-c2cc(C(=O)NN=Cc3ccc(-c4ccccc4)cc3)[nH]n2)cc1C	-	-	0	-	-
O=C(Nc1ccc(Cl)cc1Cl)NC1CCCC1	0	0	0	0	-
C#Cc1ccc([C@H]2C=C(C(=O)NCc3nc4ccccc4[nH]3)O[C@@H](OCc3ccc(CO)cc3)C2)cc1	0	0	0	33.0	46.5
S=c1[nH]nc(-c2cc(-c3ccsc3)n[nH]2)n1-c1cccc2ccccc12	0	0	0	32	0
CCOC(=O)c1cc(-c2ccccc2)sc1NC(=O)C(C)N1C(=O)NC(C)(c2ccc(Cl)cc2)C1=O (configuration not stated)	0	0	0	30.0	0
COc1ccc(CC(=O)Nc2ccc(C(=O)NC(C)(C)C)cc2)cc1OC	0	0	0	0	-
COCCCNC(=O)C[C@H]1C[C@@]2(C(=O)OC)C(=C[C@H](C(C)(C)C)O[C@@H]2C)N(Cc2ccco2)C1=O	-	-	0	-	-
CC(C)C[C@H]1CN([C@@H](Cc2ccc(O)cc2)CN2CCCC2CN2C(=S)NC[C@@H]2Cc2ccccc2)C(=S)N1CC1CCCCC1 (some centres not stated)	0	-	0	0	-
COc1ccc(C2NCCc3c2[nH]c2ccccc32)cc1CSc1nc2ccccc2s1 (configuration not stated)	0	0	0	44.3	0
O=C(NC(C(=O)N/N=C/c1c2ccccc2cc2ccccc12)c1n[nH]c(=O)c2ccccc12)c1ccccc1 (configuration not stated)	0	0	0	51.3	0
C#CCOCCOCCOCCNc1nc(N2CCN(C(=O)[C@H]([C@@H](C)CC)n3cc([C@@H](N)Cc4ccc(O)cc4)nn3)CC2)nc(N2CCN(C(=O)[C@H](Cc3cc4ccccc4[nH]3)n3cc([C@@H](N)CC(C)C)nn3)CC2)n1	0	0	-	48.3	0
Cc1nc(SCc2nc3cc(Cl)c(F)cc3[nH]2)c2oc3ccccc3c2n1	0	0	0	37	0
CC(C)Cn1c(=O)c(C(=O)Nc2ccccc2S(N)(=O)=O)c(O)c2ccccc21	0	0	0	33	65
Oc1ccccc1/C=N/Nc1nc2ccccc2o1	0	0	0	0	-
CC(C)[C@H](NC(=O)c1ccc(Cl)cc1Cl)C(=O)N1CCC[C@H]1C(=O)NCCc1ccccc1Cl	-	-	0	-	-
CCc1nnc(NC(=O)c2cc(S(=O)(=O)N(CC)CC)ccc2Cl)s1	0	0	0	0	-
Cc1ccc(C(Nc2ccccc2)c2ccc3ccc(C)nc3c2O)c(C)c1 (configuration not stated)	-	-	0	-	-
O=C(N/N=C/c1cn(-c2cccs2)nc1-c1ccccc1)c1ccccc1O	0	26	0	34	0
SMILES	FAS TE block	GRIN3A LBD mod	rCAG binder	NadD inh	NadD conf
NS(=O)(=O)c1cccc(NC(=O)CN2CCc3ccccc32)c1	0	0	0	37.7	0
COc1ccc(Nc2ccc([N+](=O)[O-])cn2)cc1	0	0	0	0	-
NC(=S)NN=Cc1nccc2ccccc12	0	0	0	0	-
O=C(N[C@H](Cc1ccccc1)C(=O)NC1CCCCC1)[C@H]1O[C@@H](n2ccc(=O)[nH]c2=O)[C@H](O)[C@@H]1O	-	-	0	-	-
CCOc1ccccc1/C=N/NC(=O)Cc1csc(Nc2cccc(C(F)(F)F)c2)n1	0	0	0	37.9	0
Cc1sc2ncnc(N3CCC(C(=O)Nc4ccc(Cl)c(Cl)c4)CC3)c2c1C	0	10.6	0	41.6	0
CC(C)C[C@H]1CNC(=S)N1C[C@H]1CCCN1C[C@H](Cc1ccc(O)cc1)N1C[C@H](Cc2ccc(O)cc2)N(CC2CCCCCC2)C1=S	0	-	0	44.4	0
CC(C)C[C@H]1CN([C@@H](CC(C)C)CN2CCC[C@H]2CN2C(=O)C(=O)NC[C@@H]2Cc2ccc(O)cc2)C(=O)C(=O)N1CC1CCCCCC1	0	-	0	30.1	0
COc1ccc(NS(=O)(=O)c2ccc(O)c(NC(=O)c3cc4c(C)nn(-c5ccc(F)cc5)c4s3)c2)cc1	0	31	-	47	0
CCCn1c(C(C)Nc2nc(-c3cc(Cl)c(N)c(Cl)c3)cs2)nc2cc(Cl)c(N3CCCCC3)cc21 (configuration not stated)	0	0	0	33.3	0
Cc1ccc(NC(=O)CC2S/C(=N/N=C/C=C/c3ccccc3)NC2=O)cc1Cl (configuration not stated)	0	15.2	0	32.3	0
O=C(CCCC(=O)NNC(=O)Nc1ccccc1)NNC(=O)Nc1ccccc1	0	0	0	0	-
CCn1c2ccccc2c2cc(NC(=O)CSc3nnc(-c4ccc(OC)cc4)n3N)ccc21	0	0	0	30	0
Cc1cc2nc(-c3ccco3)c(Cc3cccc(Cl)c3)n2c(C)c1Br	0	-	0	61	0
CN(C)CC(=O)N[C@H]1C[C@@H]2O[C@@H](CO)CC[C@@H]2O[C@@H]1CCc1ccc(-c2ccc(F)cc2)cc1	-	-	0	-	-
CCOc1ccc(C=NNc2ccc(S(=O)(=O)Nc3ccccc3C(=O)O)cc2[N+](=O)[O-])cc1	0	0	-	34	76
COC(=O)C1=C(C)N(C)C(=NCC2CC2)NC1c1ccc(Cl)cc1 (configuration not stated)	-	-	0	-	-
COc1ccc2[nH]c(=O)c(CN(Cc3nnnn3Cc3ccco3)C3CCCCC3)cc2c1	0	0	0	0	-
CCCC(C)C(=O)NC1CCCCN(Cc2ccccc2C)C1=O (configuration not stated)	-	-	0	-	-
CC(C)c1ccc(NC(=O)Nc2nc(C(N)C(C)C)cs2)cc1 (configuration not stated)	0	-	0	0	-
Cc1nc(NCc2ccccc2)sc1C(=O)Nc1ccccc1	0	0	0	0	-
COC(=O)c1scc(C)c1NC(=O)c1ccc(Cl)cc1	0	0	-	0	-
COC1=C[C@H](C(=O)NCc2ccc(Cl)cc2)C(C)C(c2ccccc2)CC1=O (some centres not stated)	-	-	0	-	-
CCC(=O)Nc1ccc2c(c1)C(=O)N(C)[C@@H]1CC[C@@H](CC(=O)OC)O[C@H]1CO2	-	-	0	-	-
O=C(/C=C/c1ccc2c(c1)OCO2)Nc1nc(-c2ccccc2)cs1	0	0	0	0	-
CC(=O)c1cc(-c2cccc(C(C)C)c2)c(=O)n2c1CCC2	-	-	0	-	-
CCOC(=O)c1sc(Nc2ccc(OCC)cc2)nc1C	0	0	0	0	-
